Common to all, as to experiment: log2 ratio of Biotin-Ahx-Ub-VS probe labelling (fragment/DMSO); higher = less target engagement (more negative = stronger competition), active = hit call of the paper (q ≤ 0.05, log2 ratio ≤ -1)
Conditions in all cases: compound concentration: 200 uM; treatment time: 3 h

Experiment [1] has as its target UniProt O00507. In short, it runs like this:
(§1)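 In triplicate, 495 µg of HEK293T lysate per sample was incubated with fragment at 200 µM or vehicle for 3 h. Biotin-Ahx-Ub-VS was then added to 0.5 µM final for 1 h, and labelled DUBs were captured with NeutrAvidin, digested with LysC and trypsin, and measured by diaPASEF LC-MS/MS. Data are average log2 fragment/vehicle ratios by unpaired t-test from global-median-normalised Spectronaut label-free quantities, restricted to proteins with ≥2 unique peptides.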

Experiment [2] concerns the target UniProt P51784. In outline: as §1
The target in experiment [3] is T1, UniProt Q5T2D3.
T1 sequence (whole entry): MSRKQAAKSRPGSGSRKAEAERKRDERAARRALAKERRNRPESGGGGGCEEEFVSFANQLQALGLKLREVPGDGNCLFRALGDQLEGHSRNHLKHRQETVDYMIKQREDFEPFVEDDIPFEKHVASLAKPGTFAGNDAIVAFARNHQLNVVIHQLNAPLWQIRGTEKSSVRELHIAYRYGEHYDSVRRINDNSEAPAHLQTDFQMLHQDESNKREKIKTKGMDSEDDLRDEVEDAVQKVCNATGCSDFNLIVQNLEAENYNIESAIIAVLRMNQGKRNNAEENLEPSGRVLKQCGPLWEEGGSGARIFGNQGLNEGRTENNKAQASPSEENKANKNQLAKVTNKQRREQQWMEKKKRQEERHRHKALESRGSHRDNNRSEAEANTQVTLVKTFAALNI
In short, it runs like this: as §1

In experiment [4] the target is T2, UniProt Q8TE49.
T2 sequence (whole entry): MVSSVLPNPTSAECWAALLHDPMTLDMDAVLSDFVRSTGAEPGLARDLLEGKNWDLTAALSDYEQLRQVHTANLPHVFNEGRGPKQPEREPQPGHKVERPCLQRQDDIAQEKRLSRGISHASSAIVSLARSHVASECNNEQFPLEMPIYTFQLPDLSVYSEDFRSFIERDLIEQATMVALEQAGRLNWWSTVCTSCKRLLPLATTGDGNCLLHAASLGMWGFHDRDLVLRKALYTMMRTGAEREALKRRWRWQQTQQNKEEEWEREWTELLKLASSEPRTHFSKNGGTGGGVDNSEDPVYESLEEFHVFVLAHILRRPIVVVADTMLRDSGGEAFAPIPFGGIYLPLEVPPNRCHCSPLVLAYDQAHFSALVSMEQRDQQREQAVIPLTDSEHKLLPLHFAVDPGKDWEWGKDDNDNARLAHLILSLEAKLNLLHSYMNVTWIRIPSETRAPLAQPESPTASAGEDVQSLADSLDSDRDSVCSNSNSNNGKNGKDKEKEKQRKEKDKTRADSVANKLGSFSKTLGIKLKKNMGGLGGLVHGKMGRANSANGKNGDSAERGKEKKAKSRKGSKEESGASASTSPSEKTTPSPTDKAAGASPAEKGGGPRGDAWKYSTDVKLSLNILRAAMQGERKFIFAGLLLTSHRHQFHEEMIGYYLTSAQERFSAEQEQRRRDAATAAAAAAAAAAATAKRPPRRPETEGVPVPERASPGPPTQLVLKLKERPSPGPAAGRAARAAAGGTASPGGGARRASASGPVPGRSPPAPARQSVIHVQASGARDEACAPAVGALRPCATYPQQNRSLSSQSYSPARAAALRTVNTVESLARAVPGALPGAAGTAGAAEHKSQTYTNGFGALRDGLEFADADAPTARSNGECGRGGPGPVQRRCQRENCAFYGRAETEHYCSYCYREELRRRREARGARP
In outline: as §1

Experiment [5] addresses T3, UniProt Q9P2H5.
T3 sequence (whole entry): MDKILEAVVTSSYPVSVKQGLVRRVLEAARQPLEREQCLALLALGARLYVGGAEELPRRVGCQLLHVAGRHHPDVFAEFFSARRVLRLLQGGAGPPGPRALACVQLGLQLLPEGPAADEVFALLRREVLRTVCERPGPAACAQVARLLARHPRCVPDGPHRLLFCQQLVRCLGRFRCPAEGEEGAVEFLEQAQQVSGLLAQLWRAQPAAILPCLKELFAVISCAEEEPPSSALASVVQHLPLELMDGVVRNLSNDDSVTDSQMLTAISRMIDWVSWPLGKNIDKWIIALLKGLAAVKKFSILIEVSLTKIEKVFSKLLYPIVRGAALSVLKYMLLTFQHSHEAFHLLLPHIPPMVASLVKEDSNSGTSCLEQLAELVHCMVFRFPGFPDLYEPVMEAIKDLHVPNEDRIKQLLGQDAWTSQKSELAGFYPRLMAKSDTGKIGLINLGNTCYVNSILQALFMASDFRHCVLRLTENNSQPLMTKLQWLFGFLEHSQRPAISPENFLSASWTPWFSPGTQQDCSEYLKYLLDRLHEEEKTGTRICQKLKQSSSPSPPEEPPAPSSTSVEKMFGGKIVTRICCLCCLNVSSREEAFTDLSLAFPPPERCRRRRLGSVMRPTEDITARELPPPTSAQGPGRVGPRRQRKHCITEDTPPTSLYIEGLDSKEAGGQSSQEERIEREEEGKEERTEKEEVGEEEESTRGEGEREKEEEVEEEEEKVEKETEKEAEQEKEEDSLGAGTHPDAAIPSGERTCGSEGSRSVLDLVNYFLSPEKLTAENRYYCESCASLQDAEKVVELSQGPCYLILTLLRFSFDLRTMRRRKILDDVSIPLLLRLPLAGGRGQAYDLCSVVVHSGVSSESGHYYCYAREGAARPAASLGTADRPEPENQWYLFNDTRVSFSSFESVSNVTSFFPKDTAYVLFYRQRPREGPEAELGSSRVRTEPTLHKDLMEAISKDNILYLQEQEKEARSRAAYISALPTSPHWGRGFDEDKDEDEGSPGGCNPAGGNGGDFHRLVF
In short, it runs like this:
as §1

The target in experiment [6] is T4, UniProt Q9UGI0.
T4 sequence (whole entry): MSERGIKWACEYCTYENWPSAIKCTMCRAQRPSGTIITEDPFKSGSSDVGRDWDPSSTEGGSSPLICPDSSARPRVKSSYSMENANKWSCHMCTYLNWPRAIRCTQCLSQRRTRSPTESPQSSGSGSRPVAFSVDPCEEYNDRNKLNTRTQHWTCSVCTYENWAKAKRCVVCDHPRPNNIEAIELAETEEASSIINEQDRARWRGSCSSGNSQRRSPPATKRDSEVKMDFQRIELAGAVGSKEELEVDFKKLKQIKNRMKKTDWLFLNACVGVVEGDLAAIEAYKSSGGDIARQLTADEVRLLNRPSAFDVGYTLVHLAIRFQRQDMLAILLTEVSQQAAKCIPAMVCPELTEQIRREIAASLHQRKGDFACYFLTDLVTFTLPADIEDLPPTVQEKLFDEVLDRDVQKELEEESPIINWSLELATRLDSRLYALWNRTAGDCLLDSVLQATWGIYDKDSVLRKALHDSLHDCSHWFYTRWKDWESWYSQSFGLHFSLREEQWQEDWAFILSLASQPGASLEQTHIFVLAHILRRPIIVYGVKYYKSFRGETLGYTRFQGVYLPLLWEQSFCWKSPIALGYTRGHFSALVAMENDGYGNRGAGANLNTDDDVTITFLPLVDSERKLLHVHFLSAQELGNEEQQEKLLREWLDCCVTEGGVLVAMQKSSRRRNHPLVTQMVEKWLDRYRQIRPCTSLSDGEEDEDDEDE
In short, it runs like this: as §1

Experiment [7] addresses T5, YOD1 (UniProt Q5VVQ6).
T5 sequence (whole entry): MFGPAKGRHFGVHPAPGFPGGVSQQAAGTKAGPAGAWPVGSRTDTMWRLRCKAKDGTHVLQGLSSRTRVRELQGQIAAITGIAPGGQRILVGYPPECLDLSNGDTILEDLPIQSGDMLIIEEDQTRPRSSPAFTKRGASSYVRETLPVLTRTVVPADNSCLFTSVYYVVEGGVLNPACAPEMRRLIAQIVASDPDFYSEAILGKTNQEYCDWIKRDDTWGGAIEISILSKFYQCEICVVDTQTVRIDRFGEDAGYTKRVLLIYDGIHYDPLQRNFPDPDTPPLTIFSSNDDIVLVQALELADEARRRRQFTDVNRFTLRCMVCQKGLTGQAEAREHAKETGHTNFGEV
In short, it runs like this:
as §1

9 compounds from the supplement of paper PMC11732987, “Enantioselective OTUD7B fragment discovery through chemoproteomics screening and high-throughput optimisation” (Communications Chemistry, 2025) can be followed below.

Values without a mark were called inactive.

UniProt O00507, sequence (O00507 whole entry, the tested form may be a part): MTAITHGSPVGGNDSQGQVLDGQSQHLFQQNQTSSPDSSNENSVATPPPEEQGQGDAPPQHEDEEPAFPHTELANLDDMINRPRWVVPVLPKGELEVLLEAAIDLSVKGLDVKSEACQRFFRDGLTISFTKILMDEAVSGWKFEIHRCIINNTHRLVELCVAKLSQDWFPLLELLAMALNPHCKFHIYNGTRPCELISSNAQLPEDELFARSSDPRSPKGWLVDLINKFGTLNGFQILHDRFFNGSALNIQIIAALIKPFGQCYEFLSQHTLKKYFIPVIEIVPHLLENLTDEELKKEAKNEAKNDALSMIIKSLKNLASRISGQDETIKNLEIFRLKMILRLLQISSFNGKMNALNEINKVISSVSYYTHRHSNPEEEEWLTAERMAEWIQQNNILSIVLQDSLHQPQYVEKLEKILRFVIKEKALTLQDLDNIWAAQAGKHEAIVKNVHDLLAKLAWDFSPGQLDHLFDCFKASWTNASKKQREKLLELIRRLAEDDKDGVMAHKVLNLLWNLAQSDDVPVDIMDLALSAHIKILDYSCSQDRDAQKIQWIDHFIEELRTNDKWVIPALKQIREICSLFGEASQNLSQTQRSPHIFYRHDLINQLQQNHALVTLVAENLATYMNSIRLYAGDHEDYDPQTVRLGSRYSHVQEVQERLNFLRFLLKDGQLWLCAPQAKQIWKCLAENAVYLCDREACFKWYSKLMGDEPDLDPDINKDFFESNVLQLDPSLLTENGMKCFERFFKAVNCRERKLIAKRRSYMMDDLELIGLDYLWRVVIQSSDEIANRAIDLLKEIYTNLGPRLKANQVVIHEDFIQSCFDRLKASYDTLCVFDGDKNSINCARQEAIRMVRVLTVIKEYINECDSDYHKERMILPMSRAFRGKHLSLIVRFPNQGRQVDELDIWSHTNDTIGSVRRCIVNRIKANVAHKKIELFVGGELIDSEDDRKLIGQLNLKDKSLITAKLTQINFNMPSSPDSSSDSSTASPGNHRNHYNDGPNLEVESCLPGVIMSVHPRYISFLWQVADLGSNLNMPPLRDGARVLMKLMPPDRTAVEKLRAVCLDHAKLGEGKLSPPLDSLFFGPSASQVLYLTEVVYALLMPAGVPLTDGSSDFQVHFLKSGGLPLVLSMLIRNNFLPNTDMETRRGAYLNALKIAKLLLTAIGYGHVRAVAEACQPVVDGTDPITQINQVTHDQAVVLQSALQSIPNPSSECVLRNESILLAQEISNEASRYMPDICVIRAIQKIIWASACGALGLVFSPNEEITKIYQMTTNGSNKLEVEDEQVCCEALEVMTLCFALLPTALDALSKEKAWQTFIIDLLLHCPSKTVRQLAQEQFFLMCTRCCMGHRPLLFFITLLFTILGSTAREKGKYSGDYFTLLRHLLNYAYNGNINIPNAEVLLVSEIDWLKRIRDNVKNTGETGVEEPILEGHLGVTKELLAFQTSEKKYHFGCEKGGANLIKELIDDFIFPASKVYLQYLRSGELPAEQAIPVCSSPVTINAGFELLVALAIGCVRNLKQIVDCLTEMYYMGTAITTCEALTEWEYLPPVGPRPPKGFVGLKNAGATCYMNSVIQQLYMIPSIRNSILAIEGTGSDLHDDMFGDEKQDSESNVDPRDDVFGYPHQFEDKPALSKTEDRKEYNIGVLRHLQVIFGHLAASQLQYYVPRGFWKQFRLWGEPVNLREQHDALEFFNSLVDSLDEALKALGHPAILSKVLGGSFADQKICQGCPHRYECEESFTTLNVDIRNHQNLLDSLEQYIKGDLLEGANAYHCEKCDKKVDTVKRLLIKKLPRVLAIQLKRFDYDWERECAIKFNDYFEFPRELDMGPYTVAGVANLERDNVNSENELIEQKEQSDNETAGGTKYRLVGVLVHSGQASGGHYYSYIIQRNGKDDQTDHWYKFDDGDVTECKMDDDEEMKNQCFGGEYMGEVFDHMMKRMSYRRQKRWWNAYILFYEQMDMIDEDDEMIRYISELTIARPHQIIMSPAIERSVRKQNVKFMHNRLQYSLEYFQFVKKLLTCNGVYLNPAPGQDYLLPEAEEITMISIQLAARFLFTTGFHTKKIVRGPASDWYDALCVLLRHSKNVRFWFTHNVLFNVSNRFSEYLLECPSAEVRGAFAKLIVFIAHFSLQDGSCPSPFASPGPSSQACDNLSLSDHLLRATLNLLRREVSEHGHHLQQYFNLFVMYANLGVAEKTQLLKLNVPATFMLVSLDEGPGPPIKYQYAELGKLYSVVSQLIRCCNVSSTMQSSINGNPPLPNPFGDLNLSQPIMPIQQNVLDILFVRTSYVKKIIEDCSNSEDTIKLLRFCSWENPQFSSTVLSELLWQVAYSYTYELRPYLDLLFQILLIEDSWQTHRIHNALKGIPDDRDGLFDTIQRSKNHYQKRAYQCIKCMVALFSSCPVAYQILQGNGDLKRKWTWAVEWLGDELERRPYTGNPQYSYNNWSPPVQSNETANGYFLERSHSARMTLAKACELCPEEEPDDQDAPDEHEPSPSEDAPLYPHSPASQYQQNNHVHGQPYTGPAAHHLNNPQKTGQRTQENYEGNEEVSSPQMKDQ
UniProt P51784, sequence (P51784 whole entry): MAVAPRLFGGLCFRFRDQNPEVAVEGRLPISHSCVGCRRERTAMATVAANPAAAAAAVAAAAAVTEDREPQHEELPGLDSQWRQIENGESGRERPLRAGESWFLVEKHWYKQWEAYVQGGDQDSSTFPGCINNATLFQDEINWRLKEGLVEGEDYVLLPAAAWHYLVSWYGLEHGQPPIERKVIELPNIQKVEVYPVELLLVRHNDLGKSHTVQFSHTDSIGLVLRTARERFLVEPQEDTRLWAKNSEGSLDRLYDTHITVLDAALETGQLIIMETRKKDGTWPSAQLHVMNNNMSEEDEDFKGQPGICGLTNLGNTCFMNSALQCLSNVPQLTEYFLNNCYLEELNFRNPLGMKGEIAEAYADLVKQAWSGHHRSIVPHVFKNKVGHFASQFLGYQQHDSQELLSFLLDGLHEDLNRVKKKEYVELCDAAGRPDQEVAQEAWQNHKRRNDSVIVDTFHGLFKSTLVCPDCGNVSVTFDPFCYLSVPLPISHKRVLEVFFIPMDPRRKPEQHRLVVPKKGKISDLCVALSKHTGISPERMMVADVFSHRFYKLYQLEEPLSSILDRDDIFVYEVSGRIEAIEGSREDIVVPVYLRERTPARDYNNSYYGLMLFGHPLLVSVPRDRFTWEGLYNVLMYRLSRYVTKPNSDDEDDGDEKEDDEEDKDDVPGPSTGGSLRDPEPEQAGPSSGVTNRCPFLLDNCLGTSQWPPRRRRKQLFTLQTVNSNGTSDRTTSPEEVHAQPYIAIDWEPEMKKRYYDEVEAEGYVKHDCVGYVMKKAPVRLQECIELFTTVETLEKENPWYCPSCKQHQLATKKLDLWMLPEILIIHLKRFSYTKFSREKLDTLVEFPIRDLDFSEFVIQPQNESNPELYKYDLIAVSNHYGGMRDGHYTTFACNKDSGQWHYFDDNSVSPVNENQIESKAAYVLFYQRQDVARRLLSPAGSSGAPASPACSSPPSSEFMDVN

For `Cc1ccc(C)c(Oc2ccc(CNC(=O)CCl)cn2)c1.Cl`, the “log2 ratio of Biotin-Ahx-Ub-VS probe labelling” value (from here on “log2 ratio”) in experiment [1] was -0.379; in experiment [2], -0.367; in experiment [3], -0.187; in experiment [4] it was -0.677; in experiment [5], -0.375; in experiment [6] it was -0.886. In experiment [7], the “log2 ratio” value was -0.149.

On to `Cc1cccc(N(CCC#N)C(=O)CCl)c1C`, for which the “log2 ratio” value in experiment [1] was 0.294; in experiment [2], 0.0536; in experiment [3], -0.0559; in experiment [4], -1.26 (active); in experiment [5], -0.386; in experiment [6] it was -0.934. Further, the “log2 ratio” value in experiment [7] was 0.144.

For the compound `CCN(Cc1ccc(C#N)cc1F)C(=O)CCl`, the “log2 ratio” value is -0.396 in experiment [1]; -0.331 in experiment [2]; -0.313 in experiment [3]; -0.525 in experiment [4]; -0.207 in experiment [5]; -1.27 (active) in experiment [6]. The “log2 ratio” value in experiment [7] is -0.251.

In the case of `Cl.Cn1ncc2c1CC(NC(=O)CCl)CC2` (stereo not drawn), the “log2 ratio” value was 0.311 in experiment [1]; 0.0472 in experiment [2]; -0.0643 in experiment [3]; -0.377 in experiment [4]; -0.257 in experiment [5]; -0.162 in experiment [6]. Moreover, in experiment [7], the “log2 ratio” value was 0.181.

As for `Cl.O=C(CCl)N1CCC(n2nc3ccccc3n2)CC1`, the “log2 ratio” value was -0.531 in experiment [1]; -0.268 in experiment [2]; -0.193 in experiment [3]; -0.712 in experiment [4]; -0.415 in experiment [5]; -0.422 in experiment [6]. Besides, in experiment [7], the “log2 ratio” value was -0.0827.

As for `Cc1ccc(CN(CCO)C(=O)CCl)cc1`, the “log2 ratio” value in experiment [1] is -0.468; in experiment [2], -0.204; in experiment [3] it was -0.439; in experiment [4] it was -0.837; in experiment [5], -0.351; in experiment [6], -1.16 (active). Further, the “log2 ratio” value in experiment [7] was -0.163.

For the compound `Cl.Cn1nccc1C(NC(=O)CCl)c1ccccc1` (stereo not drawn), the “log2 ratio” value in experiment [1] is 0.249; in experiment [2] it was -0.121; in experiment [3], -0.172; in experiment [4], -0.655; in experiment [5] it was -0.154; in experiment [6], -0.583. For the same compound, the “log2 ratio” value in experiment [7] is 0.125.

With `O=C(CCl)N1c2ccccc2NC(=O)C12CCCC2`, the “log2 ratio” value in experiment [1] was -0.37; in experiment [2], 0.258; in experiment [3], -0.0754; in experiment [4], -0.35; in experiment [5], 0.0618; in experiment [6], -0.0496. For the same compound, the “log2 ratio” value in experiment [7] is -0.0709.

Regarding `C#Cc1cccc(NC(=O)CCl)c1`, the “log2 ratio” value is 0.0122 in experiment [1]; -0.102 in experiment [2]; -0.121 in experiment [3]; -0.872 in experiment [4]; -0.252 in experiment [5]; -1.01 (active) in experiment [6]. Further, the “log2 ratio” value in experiment [7] is 0.0347.
